Screening data deposited in PubChem by several laboratories.
This is a sample that favours compounds with a hit; in the whole collection about 4.2% have one here.
Pyk2 oligo antag = Pyk2 (human) oligomerization antagonism; z-score (the deposit names both 25 µM and 10 µM); Q14289; 99,000 tested, 0.83% active; Q293 cells, Pyk2 FERM NanoBiT luminescence; active compounds read low;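 active = Z-score of -3 or lower, scaled per plate to the spread of control and sample wells; inactive = z-score above -3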;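 also: negative z-score means lost luminescence so less FERM oligomerization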
Target sequence (Q14289 whole entry, looked up): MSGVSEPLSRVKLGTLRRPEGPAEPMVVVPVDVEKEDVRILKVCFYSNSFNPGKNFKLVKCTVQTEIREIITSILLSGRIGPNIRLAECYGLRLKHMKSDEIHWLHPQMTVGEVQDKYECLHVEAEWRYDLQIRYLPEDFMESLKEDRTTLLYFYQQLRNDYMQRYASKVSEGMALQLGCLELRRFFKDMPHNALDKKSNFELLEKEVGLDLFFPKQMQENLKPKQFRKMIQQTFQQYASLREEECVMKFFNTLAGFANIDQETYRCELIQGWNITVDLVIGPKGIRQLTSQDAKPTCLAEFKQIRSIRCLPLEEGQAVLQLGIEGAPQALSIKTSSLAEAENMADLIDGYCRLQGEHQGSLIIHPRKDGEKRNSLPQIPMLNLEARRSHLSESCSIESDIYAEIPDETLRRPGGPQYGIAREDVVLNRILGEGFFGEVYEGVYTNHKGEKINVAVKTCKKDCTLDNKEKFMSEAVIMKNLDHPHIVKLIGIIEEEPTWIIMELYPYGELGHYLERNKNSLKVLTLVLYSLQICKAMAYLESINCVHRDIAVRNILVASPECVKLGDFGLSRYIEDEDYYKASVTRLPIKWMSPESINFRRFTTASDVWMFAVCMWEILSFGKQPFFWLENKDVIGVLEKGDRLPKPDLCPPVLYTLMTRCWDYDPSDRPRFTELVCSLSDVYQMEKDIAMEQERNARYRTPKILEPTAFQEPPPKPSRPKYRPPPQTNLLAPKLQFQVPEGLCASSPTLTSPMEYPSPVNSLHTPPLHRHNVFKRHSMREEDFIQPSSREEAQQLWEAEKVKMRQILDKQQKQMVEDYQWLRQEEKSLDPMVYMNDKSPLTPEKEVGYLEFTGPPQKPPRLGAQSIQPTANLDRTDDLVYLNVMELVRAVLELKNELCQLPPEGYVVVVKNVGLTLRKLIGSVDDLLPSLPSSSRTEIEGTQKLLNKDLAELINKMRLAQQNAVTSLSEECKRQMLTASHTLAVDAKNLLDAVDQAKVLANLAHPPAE
E coli RNAP = blocks E. coli RNA polymerase transcription | P0A8V2 | fluorescence transcription assay | inhibition, %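 (tested at 10 µM)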 | 62,000 tested, 0.2% active; in the data active = inhibition above about 20%
Cav32 inh = inhibitors of human Cav3.2 T-type calcium channel; O95180; Cav3.2-expressing cells, Fluo-4 calcium fluorescence FDSS; active compounds read low; B-score at 10 µM; 100,000 tested, 4% active; AID 449739;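 active = single-dose well whose peak fluorescence ratio is a statistical outlier from its plate by either plate-standardised score or position-corrected B-score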
Mac1 fbg enh = increases human CD11b/CD18 adhesion to fibrinogen; P05107+P11215; K562 CD11b/CD18 adhesion to fibrinogen, ATPlite luminescence; activation, % at 10 µM; 93,000 tested, 0.07% active; AID 1499;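 active = 10 µM primary screen giving 50% or more activity, confirmed by 40% or more on retest at that dose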
Mac1 fbg inh = inhibitors of human CD11b/CD18 binding to fibrinogen. P05107+P11215. K562 CD11b/CD18 adhesion to fibrinogen, ATPlite luminescence; Mn2+ added to activate the integrin. inhibition, % at 10 µM. 93,000 tested, 0.54% active. AID 1497;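 active = primary inhibition of 50% or more at 10 µM, then 40% or more on retest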
Numbers stand for hits; – = inactive; · = no result shown.

SMILES	Pyk2 oligo antag	E coli RNAP	Cav32 inh	Mac1 fbg enh	Mac1 fbg inh
N#CCCN(C(=O)COc1ccc(Cl)cc1Cl)c1ccccc1	–	·	·	·	·
CCCNC(=O)c1ccccc1NC(=O)c1ccccc1N(C)S(=O)(=O)c1ccc(C)cc1	–	·	-4.7	·	·
COc1ccc(C(=O)N/N=C/c2cccc3cccnc23)cc1	–	·	·	–	–
O=C(Cn1c(=O)n(Cc2ccco2)c(=O)c2c3c(sc21)CCCCC3)c1ccccc1	–	·	–	·	·
CCCN1C(=O)/C(=C/C=C2\N(CC)c3ccccc3C2(C)C)SC1=S	-3	·	-4.5	–	–
c1csc(CCNc2ncnc3sc4c(c23)CCC4)c1	·	–	·	–	86
CCCn1c(SCC(=O)Nc2ccccc2C(=O)OC)nc2c1c(=O)n(C)c(=O)n2C	–	–	–	–	–
COc1ccccc1N=C1SC(C(=O)Nc2ccc(F)cc2)CC(=O)N1C (configuration not stated)	–	·	–	·	·
Cc1ccc(Cl)cc1N1CCN(C(=O)CSc2nnc3n2C(C)(C)Cc2ccccc2-3)CC1	–	·	-5.5	·	·
CNc1oc(-c2cccs2)nc1C#N	–	–	·	·	·
Cc1cccc(NC(=O)c2cc(N3CCOCC3)nc3ccccc23)c1	–	20.6	–	–	–
CCOC(=O)Cn1c(=NC(=O)CSC(C)=O)sc2cc(OC)ccc21	–	–	-10.1	–	–
Cc1cccc(C)c1NC(=O)C(C)c1ccc(-c2ccccc2)c(F)c1 (configuration not stated)	–	·	-4.3	–	–
COc1ccc(OC)c(NC(=O)CSc2nc3ccccc3c(=O)n2CCNC(C)=O)c1	–	–	3.6	·	·
CN(CCCC(=O)Nc1ccncc1)S(=O)(=O)c1ccc(Cl)cc1	–	–	·	–	50
COc1ccc(OCc2ccc(C(=O)NN)cc2)cc1	–	·	–	–	–
COCCN1C(=O)N[C@@H](c2ccco2)C(C(=O)OC)=C1C	·	·	–	·	·
Cc1ccsc1C(=O)Nc1ccccc1N1CCOCC1	–	·	–	–	–
CCCCN=C1NC(=O)C(CC(=O)NCCc2ccc(OC)cc2)S1 (configuration not stated)	·	·	·	–	–
N#Cc1cc2c(nc1SCC1COc3ccccc3O1)CCC2 (configuration not stated)	–	–	-6.2	–	–
O=S(=O)(Nc1ccc2c(c1)CCC2)c1cccs1	–	–	-5.58	–	–
Cc1ccc(Nc2nc(N)nc(CN3CCN(Cc4ccc5c(c4)OCO5)CC3)n2)cc1Cl	–	–	-5.2	–	–
COc1ccc(-c2ccnc3nc(N4CCN(c5ccccc5)CC4)nn23)cc1	–	·	–	–	–
Cc1ccc(N2C(=O)N(CC(=O)NCc3ccc(Cl)cc3)C(=O)C2C)cc1 (configuration not stated)	–	·	-5.2	·	·
CCN(CC)C(=O)c1c2c(nc3ccccc13)-c1ccccc1CC2	–	·	-4.9	–	–
SMILES	Pyk2 oligo antag	E coli RNAP	Cav32 inh	Mac1 fbg enh	Mac1 fbg inh
CC(C)NC(=O)C1CCN(C(=O)c2cc3sccc3n2Cc2ccc(F)cc2)CC1	–	–	–	–	–
COc1cccc(CNC(=O)CSCc2cnn(-c3ccccc3)c2-n2cccc2)c1	–	·	-5.3	–	–
S=c1[nH]nc(-c2cc3c(s2)-c2ccccc2CC3)o1	–	·	–	–	64.5
Cc1ccc(C(=O)C(OC(=O)CNS(=O)(=O)c2ccccc2)c2ccccc2)cc1 (configuration not stated)	–	·	–	–	–
CCOC(=O)C1CCN(C(=O)c2oc3ccc(S(=O)(=O)N4CC(C)CC(C)C4)cc3c2C)CC1 (configuration not stated)	–	–	-5.9	–	–
CC(OC(=O)CN(C)S(=O)(=O)c1ccc(Cl)cc1)C(=O)Nc1cccc(Cl)c1 (configuration not stated)	–	·	-6.6	–	–
CCOC(=O)C1CCN(C(=O)c2cc3c(-c4ccc(OC)c(OC)c4)nn(C)c3s2)CC1	·	–	–	–	–
COCCCn1cc(C(=O)c2cc(OC)ccc2OCC(=O)Nc2cc(C)on2)cc(C#N)c1=O	–	·	–	–	–
CCC(SC1=N/C(=C/c2ccccc2OC)C(=O)N1c1ccccc1)C(=O)Nc1cc(C)on1 (configuration not stated)	–	·	-4.84	–	–
CC(C)(C)C1CCC2(CC1)C(C#N)=C(SCC(=O)Nc1ccccc1)NC(=O)C2C#N (configuration not stated)	–	–	-6.66	–	–
CCCN(C(=S)Nc1ccccc1)C1CCS(=O)(=O)C1 (configuration not stated)	–	·	–	·	·
O=C(CNc1cccc(C(F)(F)F)c1)N/N=C/c1cccc(Br)c1	·	·	·	–	–
CCN(CC)c1ccc2c(c1)OC(N)=C(C#N)C2c1cccnc1 (configuration not stated)	–	–	-11	·	·
COC(=O)C(NC(C)=O)(Nc1nc2c(C)cc(C)cc2s1)C(F)(F)F (configuration not stated)	–	·	-4.3	–	–
O=C(NN=C1CCCCCCCCCCC1)c1ccccc1F	–	·	·	·	·
CCOC(=O)Cn1c(=NC(=O)CSC(C)=O)sc2ccccc21	·	–	-9.42	–	–
CCOC(=O)C(NCc1ccc2c(c1)OCO2)(NC(=O)c1ccccc1)C(F)(F)F (configuration not stated)	–	·	–	·	·
O=c1cc(-c2ccccc2)[nH]n1-c1ccc([N+](=O)[O-])cc1	–	·	-4	·	·
CCN(CC)S(=O)(=O)c1ccc(NC(=O)COC(=O)c2ccc(Br)o2)cc1	–	–	-4.7	·	·
CN(C)S(=O)(=O)Nc1ccc(Oc2ccccc2)cc1	–	–	–	–	–
COc1cccc(Oc2cnc(N)nc2-c2ccc(OC)cc2O)c1	-3.9	–	–	·	·
Cc1ccc(-c2cc(C(F)(F)F)n3nc(C(=O)NCCCn4ccnc4)cc3n2)cc1C	–	·	–	–	–
CSc1nc(C)cc(C)c1S(=O)(=O)c1ccccc1C	–	·	-6.5	·	·
S=C(NCCSCc1c(Cl)cccc1Cl)Nc1ccccc1	–	·	-5.8	·	·
Cc1cc(C)nc(SCC(=O)N/N=C/c2cc(C)n(-c3ccccc3C)c2C)n1	–	·	·	·	·
SMILES	Pyk2 oligo antag	E coli RNAP	Cav32 inh	Mac1 fbg enh	Mac1 fbg inh
CCOc1cc2c3c(c1)C1(C(=O)N3C(C)(C)C=C2C)C(C#N)=C(N)Oc2cc(O)ccc21 (configuration not stated)	–	–	-5.6	–	–
COc1ccc2c(c1)C(C)CC(C)(C)N2C(=O)CSc1nc2ccccc2s1 (configuration not stated)	–	·	-7.6	·	·
CCN(CC)c1ccc(Nc2nc(N3CCOCC3)c3ccccc3n2)cc1	–	·	–	–	65
O=C(NC1CCCC1)C(c1ccsc1)N(Cc1ccco1)C(=O)Cc1cccs1 (configuration not stated)	–	–	-6.9	–	–
CC1CCc2cc(F)ccc2N1C(=O)C1(C)CC1(Cl)Cl (configuration not stated)	–	·	–	–	–
NNC(=O)c1cnn(Cc2ccccc2)c1N	–	·	–	·	·
CNC(=O)c1nc(C)c(C2(C)CC(c3cccc([N+](=O)[O-])c3)=NO2)s1 (configuration not stated)	·	·	–	·	·
CC(NC(=O)c1ccc(F)cc1)c1ccc2c(c1)CCCC2 (configuration not stated)	–	·	-8.5	–	–
CCCS(=O)(=O)N1CCN(S(=O)(=O)c2ccccc2)CC1	–	·	–	–	–
COC(=O)c1ccccc1NC(=O)C1CCN(C(=O)c2ccc(OC)cc2)CC1	–	·	–	·	·
O=C(COC(=O)c1cccc(S(=O)(=O)N2CCOCC2)c1)Nc1ncc(C(F)(F)F)cc1Cl	–	·	–	–	–
CCN(CC)C(=O)Cn1ncc2c1-c1ccccc1OC2	·	–	–	–	–
